The subject of test [1] is PRMT1 (protein arginine N-methyltransferase 1). Briefly: small molecules binding arginine methyltransferase PRMT1 – biochemical, small-molecule microarray, 635 nm fluorescence, primary screen (AID 1088).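 Further: binding of Prmt1 protein to compounds spotted on small-molecule microarray slides.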 Particulars: higher = more signal.
Test [2] can be described thus: growth effects on S. cerevisiae YJM789 – YJM789 clinical isolate, OD600, 24 h, basal, primary screen (AID 1089).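 Further: growth of clinical yeast isolate S. cerevisiae YJM 789 seeded 1000 cells per well; test concentration not given here.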 Particulars: higher = more signal, called active from +8 up or from −8 down.
A short description of test [3]: S. pombe growth modifiers, basal conditions – strain 972, OD600, 24 h, no modulator, primary screen (AID 1090).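 Further: basal condition with compound alone and no growth modifier present; test concentration not given here.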 Particulars: S. pombe 972 growth, higher = more signal, called active from +8 up or from −8 down.
A short description of test [4]: budding yeast growth modifiers under rapamycin – strain BY4716, OD600, 96 h, primary screen (AID 1091). Further: test concentration not given here. To be noted: S. cerevisiae BY4716 + rapamycin, higher = more signal, called active from +8 up or from −8 down.
For test [5], the target named is Torsin-1A-interacting protein 2 (Homo sapiens) (UniProt Q8NFQ8). Briefly: small molecules binding lysate-expressed LULL1 – cell lysate, human LULL1 lysate, 635/667 nm fluorescence, primary screen (AID 1092).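 Further: probe is lysate of COS7 cells overexpressing human LULL1; score merges per-feature 667 nm fluorescence with signal-to-noise.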 To be noted: small-molecule microarray, hLULL1 lysate binding, 635 nm fluorescence; higher = more signal.
Sequence of Torsin-1A-interacting protein 2 (Homo sapiens) (Q8NFQ8 whole entry, looked up): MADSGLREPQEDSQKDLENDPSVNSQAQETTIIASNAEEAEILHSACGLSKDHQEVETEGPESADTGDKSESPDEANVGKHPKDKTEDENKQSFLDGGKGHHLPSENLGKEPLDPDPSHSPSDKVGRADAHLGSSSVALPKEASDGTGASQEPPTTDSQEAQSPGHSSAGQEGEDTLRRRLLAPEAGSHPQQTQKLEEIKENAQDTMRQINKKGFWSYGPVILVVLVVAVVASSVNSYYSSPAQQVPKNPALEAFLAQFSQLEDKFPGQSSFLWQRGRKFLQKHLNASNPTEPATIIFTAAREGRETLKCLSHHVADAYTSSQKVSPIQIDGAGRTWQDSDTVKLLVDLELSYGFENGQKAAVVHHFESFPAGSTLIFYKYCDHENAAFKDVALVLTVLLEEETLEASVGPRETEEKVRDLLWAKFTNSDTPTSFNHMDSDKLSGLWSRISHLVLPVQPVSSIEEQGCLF
Test [6] is described as follows: optical density change of DRC41 E. coli – strain DRC41, OD650, 24 h, E. coli filamentation project, primary screen (AID 1093).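 Further: MC1000 strain lacking acrAB efflux and sulA so SOS filamentation is blocked; test concentration not given here.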 To be noted: E. coli DRC41 growth, higher = more signal, called active from +8 up or from −8 down.
Test [7] can be described thus: probe aLefty2 binding to arrayed compounds – biochemical, biotinylated probe, 635/667 nm fluorescence, primary screen (AID 1094).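 Further: score merges spot fluorescence near 667 nm with spot signal-to-noise ratio.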 To be noted: small-molecule microarray, higher = more signal.
Test [8] deals with Noggin (protein binding on small-molecule microarray). Put plainly: small molecules binding Noggin protein – biochemical, 635/667 nm fluorescence, primary screen (AID 1095).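 Further: score merges 667 nm feature fluorescence with signal to noise over triplicate slides.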 Particulars: 635 nm fluorescence, higher = more signal.
For test [9], the target named is Neurogenic locus notch homolog protein 3 (Homo sapiens) (UniProt Q9UM47). Briefly: small molecules binding NOTCH3 protein – biochemical, 635/667 nm fluorescence, primary screen (AID 1096). Particulars: small-molecule microarray, 635 nm fluorescence, higher = more signal.
Sequence of Neurogenic locus notch homolog protein 3 (Homo sapiens) (Q9UM47 whole entry, looked up): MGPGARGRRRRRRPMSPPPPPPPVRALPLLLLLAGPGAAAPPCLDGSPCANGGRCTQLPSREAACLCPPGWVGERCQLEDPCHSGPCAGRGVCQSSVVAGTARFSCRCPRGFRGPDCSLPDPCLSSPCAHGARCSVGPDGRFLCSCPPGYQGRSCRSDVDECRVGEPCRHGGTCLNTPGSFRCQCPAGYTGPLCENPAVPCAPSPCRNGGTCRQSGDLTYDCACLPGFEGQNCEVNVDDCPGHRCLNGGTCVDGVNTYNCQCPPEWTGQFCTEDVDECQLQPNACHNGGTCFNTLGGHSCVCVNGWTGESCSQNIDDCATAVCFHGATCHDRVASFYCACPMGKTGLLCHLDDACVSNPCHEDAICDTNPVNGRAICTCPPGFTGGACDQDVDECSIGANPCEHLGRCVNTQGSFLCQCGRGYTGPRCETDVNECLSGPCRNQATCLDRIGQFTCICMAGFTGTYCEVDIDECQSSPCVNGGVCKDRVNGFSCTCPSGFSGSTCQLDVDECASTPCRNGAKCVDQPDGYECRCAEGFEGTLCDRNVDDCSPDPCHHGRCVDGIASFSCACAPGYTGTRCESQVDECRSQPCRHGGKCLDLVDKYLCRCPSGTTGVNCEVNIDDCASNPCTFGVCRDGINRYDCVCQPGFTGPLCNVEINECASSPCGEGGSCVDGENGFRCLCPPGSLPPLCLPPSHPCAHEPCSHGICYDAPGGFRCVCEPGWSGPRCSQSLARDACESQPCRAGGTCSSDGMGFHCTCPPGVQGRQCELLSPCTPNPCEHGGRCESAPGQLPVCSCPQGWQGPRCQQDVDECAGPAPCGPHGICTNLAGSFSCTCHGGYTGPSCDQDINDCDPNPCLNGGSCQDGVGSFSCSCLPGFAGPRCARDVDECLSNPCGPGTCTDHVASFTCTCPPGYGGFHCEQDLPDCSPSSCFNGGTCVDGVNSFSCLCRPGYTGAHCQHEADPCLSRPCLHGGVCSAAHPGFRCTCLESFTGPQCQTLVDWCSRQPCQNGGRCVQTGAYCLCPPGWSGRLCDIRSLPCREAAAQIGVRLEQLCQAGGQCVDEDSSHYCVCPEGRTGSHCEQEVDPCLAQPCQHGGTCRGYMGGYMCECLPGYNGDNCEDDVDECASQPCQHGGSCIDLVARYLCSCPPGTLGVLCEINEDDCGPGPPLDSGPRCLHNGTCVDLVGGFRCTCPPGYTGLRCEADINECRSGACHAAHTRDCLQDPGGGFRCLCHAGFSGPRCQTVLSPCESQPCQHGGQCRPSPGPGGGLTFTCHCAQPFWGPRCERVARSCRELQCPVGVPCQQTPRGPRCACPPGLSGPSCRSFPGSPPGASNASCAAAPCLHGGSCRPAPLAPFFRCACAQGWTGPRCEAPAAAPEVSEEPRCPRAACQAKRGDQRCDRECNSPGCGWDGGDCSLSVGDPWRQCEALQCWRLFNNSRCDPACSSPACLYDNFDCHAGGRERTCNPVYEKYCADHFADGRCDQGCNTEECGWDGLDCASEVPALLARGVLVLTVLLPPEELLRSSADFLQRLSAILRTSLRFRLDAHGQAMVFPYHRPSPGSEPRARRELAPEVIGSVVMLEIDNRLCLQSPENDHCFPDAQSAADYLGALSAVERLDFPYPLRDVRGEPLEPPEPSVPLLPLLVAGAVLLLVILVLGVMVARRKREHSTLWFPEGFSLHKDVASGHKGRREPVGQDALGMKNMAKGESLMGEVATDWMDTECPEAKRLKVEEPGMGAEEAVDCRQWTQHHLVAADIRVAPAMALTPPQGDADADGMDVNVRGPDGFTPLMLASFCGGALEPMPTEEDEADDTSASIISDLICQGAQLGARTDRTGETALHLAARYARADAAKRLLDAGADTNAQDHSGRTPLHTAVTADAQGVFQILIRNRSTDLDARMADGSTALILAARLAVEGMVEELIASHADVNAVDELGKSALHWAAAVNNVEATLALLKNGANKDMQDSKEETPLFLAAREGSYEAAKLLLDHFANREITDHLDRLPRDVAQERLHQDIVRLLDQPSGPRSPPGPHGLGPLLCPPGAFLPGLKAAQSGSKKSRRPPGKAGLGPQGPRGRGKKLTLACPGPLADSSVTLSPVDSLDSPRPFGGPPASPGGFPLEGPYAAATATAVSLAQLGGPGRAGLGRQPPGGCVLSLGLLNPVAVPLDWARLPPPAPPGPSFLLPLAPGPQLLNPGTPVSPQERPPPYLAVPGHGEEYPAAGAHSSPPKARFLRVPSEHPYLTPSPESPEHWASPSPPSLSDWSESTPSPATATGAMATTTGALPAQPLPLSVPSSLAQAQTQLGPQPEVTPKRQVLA
A short description of test [10]: probe aEGFR binding to arrayed compounds – biochemical, biotinylated probe, 635/667 nm fluorescence, primary screen (AID 1097).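 Further: probe is a biotinylated anti-EGFR antibody binding compounds printed on slides; score combines fluorescence near 667 nm and signal to noise of each spot.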 To be noted: small-molecule microarray, higher = more signal.
For test [11], the system named is Plasmodium falciparum Sir2 (PF13_0152, Sir2A). Put plainly: Plasmodium falciparum Sir2A binding compounds – biochemical, small-molecule microarray, 635 nm fluorescence, primary screen (AID 1098).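 Further: score merges spot fluorescence intensity with its signal-to-noise ratio.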 Particulars: fluorescence 635 nm, higher = more signal.
Test [12] is described as follows: probe aDKK1 binding to arrayed compounds – biochemical, biotinylated probe, 635/667 nm fluorescence, primary screen (AID 1099).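 Further: score merges 667nm spot fluorescence with signal to noise across triplicate slides; reference of the scale not given here.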 Particulars: small-molecule microarray, higher = more signal.
Test [13] in a line: probe aCHRDL2 binding to arrayed compounds – biochemical, biotinylated probe, 635/667 nm fluorescence, primary screen (AID 1100). To be noted: small-molecule microarray, higher = more signal.
The nature of test [14]: change in splice reporter luminescence, either direction, cell-based, HEK293, spliceosome inhibition project, primary screen (AID 1101).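 Further: HEK293 cells carrying a splicing-competent luciferase reporter gene; test concentration not given here.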 Particulars: HEK293 splicing luciferase reporter, 24 h, higher = more signal, called active from +8 up or from −8 down.
The target of test [15] is Fibroblast growth factor 10 (Homo sapiens) (UniProt O15520). Put plainly: compounds binding fibroblast growth factor 10 – biochemical, small-molecule microarray, 635 nm fluorescence, primary screen (AID 1102). To be noted: FGF10 binding, fluorescence 635 nm, higher = more signal.
Sequence of Fibroblast growth factor 10 (Homo sapiens) (O15520 whole entry, looked up): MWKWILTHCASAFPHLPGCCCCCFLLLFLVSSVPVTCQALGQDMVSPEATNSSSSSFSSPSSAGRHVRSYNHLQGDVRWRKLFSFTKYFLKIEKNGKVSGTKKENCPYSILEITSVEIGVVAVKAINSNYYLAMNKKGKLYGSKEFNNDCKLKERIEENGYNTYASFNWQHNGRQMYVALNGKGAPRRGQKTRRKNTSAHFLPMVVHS
For test [16], the system named is glycogen synthase kinase-3 (GSK3A per assay name; protocol says GSK3B). Put plainly: compounds binding glycogen synthase kinase-3 – biochemical, small-molecule microarray, 635 nm fluorescence, GSK3A, primary screen (AID 1103). Further: the record names both GSK3A and GSK3B. To be noted: fluorescence 635 nm, higher = more signal.
Test [17] deals with Epidermal growth factor receptor (Homo sapiens) (UniProt P00533). Briefly: compounds binding epidermal growth factor receptor – biochemical, small-molecule microarray, 635 nm fluorescence, primary screen (AID 1104).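 Further: score merges 667 nm emission intensity with spot signal to noise over triplicate slides.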 To be noted: EGFR binding, higher = more signal.
Sequence of Epidermal growth factor receptor (Homo sapiens) (P00533 whole entry, looked up): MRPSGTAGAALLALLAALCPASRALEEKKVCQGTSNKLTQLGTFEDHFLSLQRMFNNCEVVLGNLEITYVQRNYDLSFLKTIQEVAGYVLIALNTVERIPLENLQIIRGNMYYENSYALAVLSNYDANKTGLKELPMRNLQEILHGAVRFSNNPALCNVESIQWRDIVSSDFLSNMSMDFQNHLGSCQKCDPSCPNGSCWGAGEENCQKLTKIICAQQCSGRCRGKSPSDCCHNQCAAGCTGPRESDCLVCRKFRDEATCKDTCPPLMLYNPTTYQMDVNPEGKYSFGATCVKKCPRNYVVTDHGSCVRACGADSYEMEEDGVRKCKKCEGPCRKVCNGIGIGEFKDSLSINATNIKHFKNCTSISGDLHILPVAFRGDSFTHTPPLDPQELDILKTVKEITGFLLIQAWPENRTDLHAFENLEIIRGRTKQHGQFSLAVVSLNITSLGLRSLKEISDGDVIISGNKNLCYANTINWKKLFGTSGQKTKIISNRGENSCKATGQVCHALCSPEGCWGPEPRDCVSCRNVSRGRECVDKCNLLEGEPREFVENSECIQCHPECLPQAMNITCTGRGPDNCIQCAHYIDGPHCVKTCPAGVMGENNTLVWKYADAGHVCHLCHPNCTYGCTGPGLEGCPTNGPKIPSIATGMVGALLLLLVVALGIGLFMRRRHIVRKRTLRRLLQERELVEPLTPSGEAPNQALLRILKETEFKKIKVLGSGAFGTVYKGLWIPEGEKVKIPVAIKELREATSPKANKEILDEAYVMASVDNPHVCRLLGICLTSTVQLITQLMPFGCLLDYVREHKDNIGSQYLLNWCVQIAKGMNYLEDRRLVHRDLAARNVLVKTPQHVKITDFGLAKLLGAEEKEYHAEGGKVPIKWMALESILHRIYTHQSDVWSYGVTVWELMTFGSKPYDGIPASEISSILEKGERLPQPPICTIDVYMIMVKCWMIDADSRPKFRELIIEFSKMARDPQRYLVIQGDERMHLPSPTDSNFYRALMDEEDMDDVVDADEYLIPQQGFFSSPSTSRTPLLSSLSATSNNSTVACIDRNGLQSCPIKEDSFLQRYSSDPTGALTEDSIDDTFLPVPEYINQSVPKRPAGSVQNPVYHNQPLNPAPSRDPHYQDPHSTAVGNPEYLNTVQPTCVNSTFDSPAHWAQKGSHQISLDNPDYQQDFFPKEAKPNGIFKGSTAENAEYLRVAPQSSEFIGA
Test [18] concerns the target Follistatin-related protein 3 (Homo sapiens) (UniProt O95633). Briefly: compounds binding follistatin-related protein 3 – biochemical, small-molecule microarray, 635 nm fluorescence, primary screen (AID 1105).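 Further: score merges emission near 667 nm and signal to noise per printed spot across three slides.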 Particulars: FSTL3 binding, higher = more signal.
In test [19] the target is Dickkopf-related protein 1 (Homo sapiens) (UniProt O94907). Put plainly: small molecules binding DKK1 protein – biochemical, small-molecule microarray, 635 nm fluorescence scan, primary screen (AID 1106).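 Further: score merges emission near 667 nm with signal to noise over three replicate slides.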 Particulars: higher = more signal.
Sequence of Dickkopf-related protein 1 (Homo sapiens) (O94907 whole entry, looked up): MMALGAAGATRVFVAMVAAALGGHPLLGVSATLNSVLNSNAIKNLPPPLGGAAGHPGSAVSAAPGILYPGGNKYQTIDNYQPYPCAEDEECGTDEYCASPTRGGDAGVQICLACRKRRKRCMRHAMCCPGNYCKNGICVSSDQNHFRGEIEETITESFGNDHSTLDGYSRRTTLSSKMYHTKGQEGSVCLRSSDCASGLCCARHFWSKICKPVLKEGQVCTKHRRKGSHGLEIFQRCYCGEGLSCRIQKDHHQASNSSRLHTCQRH
Test [20] deals with Inhibin beta A chain (activin A). Put plainly: small molecules binding activin A – biochemical, small-molecule microarray, 635 nm fluorescence scan, primary screen (AID 1107).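 Further: mouse activin A protein probed at 4.33 µg/mL on printed slides; score merges bound-protein fluorescence near 667 nm with spot signal-to-noise.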 To be noted: INHBA, higher = more signal.

Our source for the composite z-score and z-score values is PubChem BioAssay.

Active and inactive are the calls of the source.

Sequence of Follistatin-related protein 3 (Homo sapiens) (O95633 whole entry, looked up): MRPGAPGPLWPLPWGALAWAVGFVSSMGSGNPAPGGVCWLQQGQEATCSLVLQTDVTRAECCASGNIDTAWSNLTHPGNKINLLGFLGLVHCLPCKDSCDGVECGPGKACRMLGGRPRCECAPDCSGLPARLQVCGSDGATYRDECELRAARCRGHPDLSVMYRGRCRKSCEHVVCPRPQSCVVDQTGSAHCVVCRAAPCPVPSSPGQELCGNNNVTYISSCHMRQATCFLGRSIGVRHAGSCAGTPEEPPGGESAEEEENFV

In the case of `CCN1C(=O)[C@H]2[C@H]3[C@H](O)[C@H](O)CC(=NOCC(C)C)[C@@H]3CC[C@H]2C1=O`, the composite z-score was 1.55 in [1]; 2.08 in [5]; -0.0898 in [7]; 1.11 in test [8]; 1.12 in [9]; 0.051 in test [10]. Further, the composite z-score was 0.85 in test [11]; -0.0898 in test [12]; -0.672 in test [13]; 0.546 in [15]; 1.24 in test [16]; 0.767 in [17]. Also, the figures for the composite z-score in test [18], in test [19] and in test [20] were 0.912, 0.797 and -0.599, respectively. Also, the z-score is -0.132 (inactive) in test [2]; -0.666 (inactive) in test [3]; -0.242 (inactive) in test [4]; -0.637 (inactive) in test [6]; 0.272 (inactive) in test [14].

For `CCOC(=O)[C@H](CC(C)C)NC(=O)CCC1CC(OC(=O)NCc2cccc3ccccc23)CC2(CCCC(COC(=O)NCCOc3ccccc3)O2)O1` (stereo not given in full), the composite z-score was 1.54 in [1]; 1.13 in test [5]; -0.177 in test [7]; 0.317 in test [8]; 0.859 in [9]; -0.171 in [10]. The composite z-score in test [11] was 0.951; in test [12] it was -0.246; in test [13], -0.383; in [15], 0.658; in test [16], 1.03; in test [17] it was 0.557. For the same molecule, the composite z-score in test [18] worked out at 0.887; in test [19] it was 0.344; in test [20], 0.184. The z-score in [2] was -0.524 (inactive); in test [3], 0.269 (inactive); in test [4] it was 0.231 (inactive); in test [6] it was 0.0653 (inactive); in [14] it was -1.87 (inactive).

On to `CO[C@@H]1COC(=O)CC=C[C@@H](C)[C@@H]2C=C[C@H](O)[C@@H](COC(=O)CC=C[C@H]1C)O2`, for which the composite z-score in test [1] was 1.56; in test [5] it was -0.664; in test [7], -0.123; in test [8], 1.47; in [9] it was 0.276; in [10], 0.0651. For the same molecule, the composite z-score in test [11] is 0.643; in test [12], -0.438; in test [13], -1.25; in [15] it was 0.602; in [16] it was 1.02; in test [17] it was 1.2. Moreover, the composite z-score was 1.52 in test [18], 1.66 in test [19] and 1.73 in [20]. Moreover, the z-score in [2] was -0.48 (inactive); in [3] it was -0.636 (inactive); in test [4], -0.922 (inactive); in [6], 0.713 (inactive); in test [14], -0.383 (inactive).

As to `COC(=O)[C@@H]1CC[C@H](C)[C@@H](c2ccc(C)cc2)N1C(=O)c1ccc(C=NO[C@@H]2O[C@H](COC(C)=O)[C@@H](OC(C)=O)[C@H](OC(C)=O)[C@H]2OC(C)=O)cc1`, the composite z-score in test [1] is 1.43; in test [5], 0.475; in [7], -0.0873; in [8], 0.199; in test [9] it was 0.864; in test [10] it was 0.129. Also, the composite z-score in test [11] was 0.32; in test [12] it was -0.254; in test [13], -0.393; in test [15] it was 0.666; in test [16], 0.798; in [17] it was 0.323. The composite z-score is 0.92 in test [18], 0.374 in [19] and -0.059 in test [20]. The z-score in [2] was 1.26 (inactive); in [3] it was -0.631 (inactive); in test [4], 0.876 (inactive); in [6] it was -1.3 (inactive); in test [14], -1.56 (inactive).

For the molecule `O=C1OCCC=C1C(O)CCc1ccccc1` (stereo not given), the composite z-score was -1.06 in [1]; -0.119 in test [5]; -0.0324 in [7]; 0.433 in test [8]; 0.67 in test [9]; 0.0009 in [10]. Besides, the composite z-score was 0.11 in [11]; -0.344 in test [12]; -0.293 in test [13]; 0.248 in test [15]; 0.216 in test [16]; 0.386 in test [17]. Also, the composite z-score in [18] is 0.527; in test [19] it was 0.586; in [20], 0.62. Besides, the z-score was -0.857 (inactive) in [2]; -0.113 (inactive) in [3]; -0.665 (inactive) in [4]; 0.353 (inactive) in test [6]; -0.278 (inactive) in test [14].

As for `COc1cccc([C@H]2Oc3ccc(OC)cc3C(=NO[C@@H]3O[C@H](COC(C)=O)[C@@H](OC(C)=O)[C@H](OC(C)=O)[C@H]3OC(C)=O)[C@@H]2O)c1`, the composite z-score was 0.102 in test [1]; -0.0867 in [5]; -0.119 in [7]; 0.35 in [8]; 0.615 in [9]; 0.0009 in test [10]. The composite z-score in [11] is -0.531; in test [12] it was 0.0366; in [13], -0.0882; in [15] it was 0.261; in [16], -0.157; in test [17], 0.344. Moreover, the composite z-score was 0.0855 in test [18], 0.0647 in test [19] and -0.43 in test [20]. In addition, the z-score in test [2] is -1.07 (inactive); in [3], 1.14 (inactive); in test [4], -0.239 (inactive); in test [6], 0.373 (inactive); in test [14], 0.598 (inactive).

Consider `CO[C@@H]1COC(=O)[C@@H]2CCCN2C(=O)[C@@H](C)COC(=O)CC=C[C@H]1C`, for which the composite z-score in test [1] was 1.41; in test [5] it was 0.882; in test [7], -0.0438; in test [8] it was 1.18; in test [9], 0.943; in test [10], -0.0788. The composite z-score in [11] was 0.13; in test [12], -0.552; in test [13] it was -0.522; in [15], 0.959; in test [16] it was 1.28; in test [17], 0.598. In addition, the composite z-score in test [18] was 0.993; in test [19], 1.12; in test [20], -0.282. Moreover, the z-score in test [2] was -0.414 (inactive); in test [3], 0.0992 (inactive); in [4], -1.14 (inactive); in [6], -0.152 (inactive); in test [14] it was -0.203 (inactive).

Consider `CCOC(=O)NN=C1C[C@@H](O)[C@@H](O)[C@@H]2[C@@H]3C(=O)N(Cc4ccccc4)C(=O)[C@@H]3CC[C@H]12`, for which the composite z-score is -0.278 in [1]; -0.308 in test [5]; -0.138 in test [7]; 0.0448 in test [8]; -0.0518 in [9]; -0.0387 in test [10]. For the same molecule, the composite z-score in test [11] was 0.245; in [12] it was -0.259; in test [13], -0.301; in test [15], -0.0919; in [16] it was -0.435; in test [17], 0.242. Also, the composite z-score is 0.0487 in [18], 0.615 in test [19] and -0.0924 in test [20]. In addition, the z-score is -0.907 (inactive) in test [2]; -0.524 (inactive) in test [3]; -1.33 (inactive) in [4]; -0.127 (inactive) in [6]; -1.14 (inactive) in test [14].

With `O=C1C=C[C@@H](O)[C@@H]2[C@@H]3C(=O)N(C[C@@H]4CCCO4)C(=O)[C@@H]3CC[C@@H]12`, the composite z-score is -0.168 in test [1]; 0.276 in test [5]; -0.139 in test [7]; 0.54 in [8]; 0.541 in test [9]; -0.0208 in test [10]. The composite z-score in test [11] was 0.27; in [12], -0.0602; in test [13] it was -0.454; in test [15], 0.513; in test [16] it was 0.496; in test [17], 0.645. Also, the figures for the composite z-score in test [18], in test [19] and in test [20] were 0.591, 1.17 and 0.451, respectively. The z-score in test [2] is 0.026 (inactive); in test [3] it was -0.479 (inactive); in test [4], 0.818 (inactive); in test [6], 0.656 (inactive); in test [14] it was 0.186 (inactive).
